# Reference: PubChem BioAssay (NCATS)
# A number with no mark means an inactive call. Calls of active or inactive are those of the source. The call rests on the fitted dose curve; in most records, active means well fitted activation curve with a large enough effect; inconclusive means small, poorly fitted or top-dose-only effect; inactive means flat fitted curve, though single readings scatter.
# Assay: Confirmation and Secondary Assay for Modulators of Hemoglobin Beta Chain Splicing at IVS2 654 locus (AID 910);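 further: HeLa cells stably carrying EGFP split by mutant beta-globin IVS2-654 intron; % of control where 0% means no effect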
# Settings: HeLa EGFP-654 splicing reporter, GFP fluorescence, 48 h; series mostly up to 38.3 µM; activation (splicing correction): at the top concentration
# Text: NIH Chemical Genomics Center [NCGC] NIH Molecular Libraries Screening Centers Network [MLSCN] MLSCN Grant: 1 X01 MH080684-01 PI Name: Dr. Ryszard Kole NCGC Assay Overview: Modulation of Alternative Splicing as Therapy Abnormal splicing is associated with a number of diseases, including cancer and genetic diseases such as cystic fibrosis, muscular dystrophy and beta-thalassemia. Alteration of disease associated splicing patterns provides a promising target for treatment. […] Mutations in the second intron of the b-globin gene at positions 654 or 705 are clinically relevant and cause mis-splicing which results in an out of frame gene product. […] EGFP-654 HeLa Cells as screen system. HeLa cell lines were stably transfected with a construct in which the EGFP (enhanced green fluorescent protein) cDNA was interrupted by the second intron of the beta-globin gene (IVS2-654). The ISV2 intron contains mutations which cause mis-splicing of EGFP and premature termination of EGFP which results in a nonfluorescent protein product. […] Expression of the transgene was driven by the CMV promoter. We concluded that a low molecular weight compound, which restored correct splicing of intron 2 would also generate functional EGFP protein, resulting in a fluorescent signal. Thus, the HeLa cells that express the EGFP-654 construct can be used for high throughput screening of a chemical library.
# NCGC Assay Protocol Summary: Confirmatory Screening. Freshly thawed HeLa EGFP-654 cells were seeded in 5 ul of optimem media (Invitrogen) containing 2 % fetal calf serum (Hyclone) and 1x penicillin/streptomycin (Invitrogen) at a concentration of 500 cells per well in 1536-well plates. Cells were incubated overnight at 37C in 5% CO2. The next day, cells were treated with DMSO, 500 nM antisense ISV2 654 PNA control oligo, or library compound and allowed to grow at 37C in 5% CO2 for 2 days. The PNA oligo blocked the mutation site in the intron and allowed proper (wild type) splicing to occur, resulting in full length EGFP expression and also allowed for optimization of the assay parameters. Plates were read in the Acumen Explorer (TTP Labtech) using 488 nm laser excitation and 500-520 nm emission PMT filter in a 1 x 8 uM capture mode. Fluorescnet objects ranging in size from 5 to 250 uM were measured and the total peak GFP intensity for each well was used for data analysis. Keywords: Thalassemia, beta-thalassemia, beta-globin, EGFP, ISV2 654, ISV2 705, SSO, PNA, antisense, splicing, MLSMR, MLSCN, NIH Roadmap, qHTS, NCGC
SMILES,activation (splicing correction),Potency
Cc1[nH]ccc2c1[nH]c1cc(=O)ccc12,6.14% [at 46.1 µM],
Cc1noc(C)c1-c1nccc(N2CCNCC2)n1,1.59%,
C=C[C@](C)(O)CCC1C(=C)CC(OC(C)=O)C2C(C)(C)CCCC12C (stereo not given in full),-2.43%,
CC(=O)Oc1ccc2c(c1)CCC1C2CC[C@]2(C)C(OC(C)=O)CCC12 (stereo not given in full),-8.53% [at 46.1 µM],
N#Cc1cccc(-c2nc(Nc3ccccc3)c3ccccc3n2)c1,1%,
CC(C)(S)[C@H](N)C(=O)O,5.73% [at 46.1 µM],
Cc1cc(OC(=O)c2c(C)cc(O)cc2O)cc(O)c1C(=O)O,6.91% [at 46.1 µM],
C1CCN2C[C@H]3C[C@H](CN4CCCCC34)C2C1 (stereo not given in full),,inactive
Cc1cnc(CNc2ncnc3ccc(-c4cccc(C#N)c4)cc23)cn1,0.751%,
COc1ccc(CNc2nc(-c3ccoc3)nc3ccccc23)c(OC)c1,-2.4%,
COCCNc1ncnc2ccc(-c3ccccc3CN(C)C)cc12,-0.13%,
c1ccc(Nc2ncnc3ccc(-c4ccc5c(c4)OCO5)cc23)cc1,1.38%,
COc1cc(C)c(C(=O)Oc2cc(C)c(C(=O)O)c(O)c2C)c(OC)c1C,-1.66%,
CC(=O)Oc1ccccc1C(=O)Oc1ccccc1C(=O)O,8.01% [at 46.1 µM],
C=CCc1ccc(OC(=O)c2ccccc2)c(OC)c1,-0.246%,
O=c1cc(-c2ccc(O)cc2)oc2cc(O[C@H]3OC(CO)C(O)C(O)C3O)cc(O)c12 (stereo not given in full),5.58% [at 46.1 µM],
COc1cc2ccc(=O)oc2cc1O,3.02% [at 46.1 µM],
CN(C)C(=O)c1ccc(-c2nc(NCc3cccnc3)c3ccccc3n2)cc1,0.948%,
COc1ccccc1CNc1cc(-c2cccc(NS(C)(=O)=O)c2)ncn1,0.865%,
C[n+]1cccc(C(=O)[O-])c1,-0.151%,

SMILES,activation (splicing correction),Potency
CN(Cc1ccco1)c1nc(-c2cccc(C#N)c2)nc2ccccc12,0.374%,
NC(Cc1c[nH]c2ccccc12)C(=O)O (stereo not given),1.07% [at 46.1 µM],
CN(C)c1ccc(-c2cc(NCc3cccnc3)ncn2)cc1,0.398%,
CN(C)Cc1ccccc1-c1nccc(NCc2cccs2)n1,-2.27%,
C#C[C@]1(O)CCC2C3CCC4=C(CCC(=O)C4)C3CC[C@@]21C (stereo not given in full),-3.73% [at 46.1 µM],
COc1ccc(C(=O)O)c(O)c1OC,-1.78%,
c1cncc(-c2nccc(-n3ccnc3)n2)c1,1.6%,
CS(=O)(=O)Nc1cccc(-c2nccc(-n3ccnc3)n2)c1,0.826%,
O=c1c(-c2ccccc2)coc2cc(O)cc(O)c12,-3.79% [at 46.1 µM],
COC(=O)c1c(OC)cc2c(c1C)Oc1c(Cl)c(O)c(Cl)c(C)c1C(=O)O2,-7.81% [at 46.1 µM],
CN1CCN(c2ccnc(-c3cccc(NS(C)(=O)=O)c3)n2)CC1,1.33%,
CN(C)Cc1ccccc1-c1cncnc1Nc1ccc(F)cc1,-0.267%,
COc1ccc2[nH]cc(CCNc3nc(-c4cccc(NS(C)(=O)=O)c4)nc4ccccc34)c2c1,0.243%,
COc1ccc2[nH]cc(CCNc3ncncc3-c3ccccc3CN(C)C)c2c1,1.38%,
CN(C)C(=O)c1ccc(-c2nc(NCc3ccccc3)c3ccccc3n2)cc1,0.285%,
CC1=CC2C(CC1=O)C(C)=CCC2C(C)C (stereo not given),0.991%,
COc1ccccc1CNc1nc(-c2ccc(N(C)C)cc2)nc2ccccc12,-1.15%,
CNc1nc(-c2ccccc2OC)nc2ccccc12,0.575%,
CN(C)Cc1ccccc1-c1cncnc1NCc1ccccc1,3.14%,
NC(Cc1ccc(O)c(O)c1)C(=O)O (stereo not given),1.85% [at 46.1 µM],
